According to the supplement of paper PMC10849652:
The full data set covers some 7,900 targets. This sample favours those with a hit. About 0.6% of all pairs of compound and target were hits.

What was measured:
Assay in all cases: log2 fold change, soluble protein after heating vs DMSO (PISA); higher = thermal stabilisation; K562 cells, 10 uM, 30 min; active = over 0.2 and 3.5 SD of the protein, either way, in both replicates (recomputed)
[1] = compound: COC1=CC=C(C=C1)CN2C=CC3=C2C=C(C=C3)C(=O)NO
Outline: (§1)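 K562 cells (2×10^6 cells/mL) were treated with 10 μM compound for 30 min, and aliquots were heated for 3 min over 48°C-58°C. Pooled aliquots were extracted in PBS with 0.5% NP-40 at 4°C, and the supernatant after 21,000xg for 90 min was measured by TMTpro 16plex LC-MS/MS with channel sums equalised. Reported thermal stability, relative to control samples and from duplicates, is a log2 fold change.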

[2] = compound: CON(C)C(=O)N1N=C(c2cc(F)ccc2F)S[C@@]1(CCCN)c1ccccc1 [filanesib]
Outline: as §1

[3] = compound: CO[C@H]1C[C@@H]2CC[C@@H](C)[C@@](O)(O2)C(=O)C(=O)N2CCCC[C@H]2C(=O)O[C@H]([C@H](C)C[C@@H]2CC[C@H](n3cnnn3)[C@H](OC)C2)CC(=O)[C@H](C)/C=C(\C)[C@@H](O)[C@@H](OC)C(=O)[C@H](C)C[C@H](C)/C=C/C=C/C=C/1C [zotarolimus]
Outline: as §1

[4] = compound: COc1cc(C(=O)O)ccc1NC(=O)[C@@H]1N[C@@H](CC(C)(C)C)[C@](C#N)(c2ccc(Cl)cc2F)[C@H]1c1cccc(Cl)c1F [idasanutlin]
Outline: as §1

[5] = compound: COc1cc(Nc2ncc3c(n2)-c2ccc(Cl)cc2C(c2c(F)cccc2OC)=NC3)ccc1C(=O)O [alisertib]
Outline: as §1

[6] = compound: COc1cc2nc(-c3cc(F)ccc3O)nc(N[C@@H]3CNC[C@H]3C(C)(C)O)c2cc1OC
Outline: as §1

[7] = compound: COc1cc2ncnc(Nc3ccc(F)c(Cl)c3)c2cc1OCCCN1CCOCC1 [gefitinib]
Outline: as §1

[8] = compound: COc1cccc2cc(-c3nc([C@H]4CC[C@H](C(=O)O)CC4)n4ncnc(N)c34)[nH]c12
Outline: as §1

[9] = compound: CS(=O)(=O)CCNCc1ccc(-c2ccc3ncnc(Nc4ccc(OCc5cccc(F)c5)c(Cl)c4)c3c2)o1 [lapatinib]
Outline: as §1

[10] = compound: CS(=O)(=O)N1CCN(Cc2cc3nc(-c4cccc5[nH]ncc45)nc(N4CCOCC4)c3s2)CC1 [pictilisib]
Outline: as §1

Measured: log2 fold change

KIF21A isoform 4 (UniProt Q7Z4S6)
inactive: [1] 0.014 | [2] 0.028 | [3] 0.051 | [4] 0.07 | [5] 0.051 | [6] 0.163 | [7] -0.028 | [8] -0.126 | [9] 0.001 | [10] 0.037

MED16 (UniProt Q9Y2X0)
inactive: [1] -0.032 | [2] 0.062 | [3] -0.029 | [4] 0.144 | [5] -0.024 | [6] -0.063 | [7] 0.016 | [8] 0.005 | [9] 0.064 | [10] 0.011

MICU1 isoform 3 (UniProt Q9BPX6)
inactive: [1] -0.047 | [2] -0.031 | [3] -0.034 | [4] 0.05 | [5] -0.011 | [7] 0.02 | [8] -0.056 | [9] 0.019 | [10] -0.038
active: [6] -0.278

IGF2R (UniProt P11717)
inactive: [1] 0.041 | [2] 0.007 | [3] -0.014 | [4] -0.012 | [5] -0.058 | [6] -0.065 | [7] -0.003 | [8] 0 | [9] 0.015 | [10] 0.002

MED25 isoform 3 (UniProt Q71SY5)
UniProt Q71SY5, sequence (Q71SY5 whole entry, looked up): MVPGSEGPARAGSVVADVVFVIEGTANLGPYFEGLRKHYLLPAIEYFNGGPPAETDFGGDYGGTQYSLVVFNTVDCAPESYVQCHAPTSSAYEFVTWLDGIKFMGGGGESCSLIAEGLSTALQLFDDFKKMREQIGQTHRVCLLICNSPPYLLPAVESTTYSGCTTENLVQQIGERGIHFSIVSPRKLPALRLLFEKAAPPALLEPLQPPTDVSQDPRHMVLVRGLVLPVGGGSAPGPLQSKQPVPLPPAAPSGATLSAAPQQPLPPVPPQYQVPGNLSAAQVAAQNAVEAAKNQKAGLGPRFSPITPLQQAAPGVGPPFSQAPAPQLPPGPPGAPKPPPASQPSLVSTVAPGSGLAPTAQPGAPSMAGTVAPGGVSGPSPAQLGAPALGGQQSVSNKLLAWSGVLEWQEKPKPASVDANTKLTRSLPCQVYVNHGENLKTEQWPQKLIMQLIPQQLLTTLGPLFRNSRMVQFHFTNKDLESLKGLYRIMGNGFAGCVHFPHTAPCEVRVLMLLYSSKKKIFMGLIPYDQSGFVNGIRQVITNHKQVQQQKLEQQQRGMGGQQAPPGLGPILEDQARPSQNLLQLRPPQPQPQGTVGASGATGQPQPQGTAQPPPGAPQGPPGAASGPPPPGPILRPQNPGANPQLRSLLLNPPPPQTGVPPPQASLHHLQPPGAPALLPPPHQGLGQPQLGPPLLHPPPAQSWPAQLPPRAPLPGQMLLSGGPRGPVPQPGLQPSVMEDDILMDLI
inactive: [1] -0.015 | [2] -0.018 | [3] 0.136 | [4] 0.004 | [5] 0.048 | [6] -0.01 | [7] 0.093 | [8] -0.285 | [9] -0.03 | [10] 0.103

IMMT isoform 2 (UniProt Q16891)
inactive: [1] 0.006 | [2] -0.101 | [3] -0.045 | [4] 0.04 | [5] -0.088 | [6] -0.25 | [7] -0.006 | [8] 0.017 | [9] -0.151 | [10] -0.238

LRBA (UniProt P50851)
inactive: [1] -0.004 | [2] -0.06 | [3] 0.002 | [4] -0.113 | [5] -0.017 | [6] 0.029 | [7] -0.008 | [8] 0.031 | [9] 0.009 | [10] -0.015

MAIP1 (UniProt Q8WWC4)
inactive: [1] 0.054 | [2] -0.12 | [3] -0.025 | [4] -0.033 | [5] -0.047 | [6] -0.088 | [7] -0.002 | [8] 0.095 | [9] 0.036 | [10] 0.01

LUZP1 (UniProt Q86V48)
inactive: [1] -0.08 | [3] -0.059 | [4] 0.03 | [5] -0.081 | [6] -0.036 | [7] 0.051 | [8] -0.117 | [9] 0.041 | [10] 0.07
active: [2] 0.552

MGST3 (UniProt O14880)
UniProt O14880, sequence (O14880 whole entry, looked up): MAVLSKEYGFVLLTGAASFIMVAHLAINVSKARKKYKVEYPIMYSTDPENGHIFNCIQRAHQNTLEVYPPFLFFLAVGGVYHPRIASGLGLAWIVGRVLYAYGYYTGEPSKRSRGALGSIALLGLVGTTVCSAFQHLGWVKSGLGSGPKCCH
inactive: [1] -0.021 | [2] -0.035 | [3] -0.005 | [4] 0.012 | [5] 0.008 | [6] 0.001 | [7] 0.002 | [8] 0.018 | [9] -0.009 | [10] 0.004

MAPKAPK5 (UniProt Q8IW41)
inactive: [1] -0.011 | [2] -0.133 | [3] 0.009 | [4] -0.017 | [5] -0.084 | [6] 0.269 | [7] 0 | [8] -0.038 | [9] 0.078 | [10] 0.134

LARP1 (UniProt Q6PKG0)
inactive: [1] 0 | [2] 0.048 | [3] -0.048 | [4] 0.089 | [5] 0.137 | [6] -0.001 | [7] -0.049 | [8] -0.161 | [9] 0.023 | [10] -0.152

LAMP2 (UniProt P13473)
inactive: [1] -0.125 | [2] -0.058 | [3] -0.022 | [4] -0.005 | [5] -0.006 | [6] -0.012 | [7] 0.005 | [8] 0.084 | [9] -0.079 | [10] 0.046

INTS7 (UniProt Q9NVH2)
UniProt Q9NVH2, sequence (Q9NVH2 whole entry, looked up): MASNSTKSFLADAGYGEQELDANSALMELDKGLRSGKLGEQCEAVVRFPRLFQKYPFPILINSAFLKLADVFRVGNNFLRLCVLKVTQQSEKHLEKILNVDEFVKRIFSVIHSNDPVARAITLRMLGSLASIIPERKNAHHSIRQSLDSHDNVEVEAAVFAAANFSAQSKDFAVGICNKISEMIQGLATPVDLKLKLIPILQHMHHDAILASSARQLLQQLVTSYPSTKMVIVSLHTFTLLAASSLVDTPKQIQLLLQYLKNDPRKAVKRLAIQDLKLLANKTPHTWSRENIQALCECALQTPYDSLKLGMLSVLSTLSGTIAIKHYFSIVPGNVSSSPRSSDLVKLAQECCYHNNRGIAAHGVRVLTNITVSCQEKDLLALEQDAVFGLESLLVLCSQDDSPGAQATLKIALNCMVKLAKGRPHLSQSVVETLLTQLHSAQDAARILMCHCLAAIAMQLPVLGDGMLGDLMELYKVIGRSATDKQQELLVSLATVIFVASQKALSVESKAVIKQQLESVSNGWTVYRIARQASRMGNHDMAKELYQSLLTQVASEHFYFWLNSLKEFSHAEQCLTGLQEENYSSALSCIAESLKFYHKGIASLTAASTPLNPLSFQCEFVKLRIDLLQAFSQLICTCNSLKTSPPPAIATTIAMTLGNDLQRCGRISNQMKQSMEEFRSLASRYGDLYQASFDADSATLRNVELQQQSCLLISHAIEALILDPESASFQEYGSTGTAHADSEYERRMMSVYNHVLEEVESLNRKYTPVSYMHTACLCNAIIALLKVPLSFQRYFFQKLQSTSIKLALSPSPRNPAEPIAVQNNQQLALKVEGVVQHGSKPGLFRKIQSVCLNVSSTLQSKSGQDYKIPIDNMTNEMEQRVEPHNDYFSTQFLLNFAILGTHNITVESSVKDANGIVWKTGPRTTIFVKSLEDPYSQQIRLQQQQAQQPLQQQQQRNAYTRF
inactive: [1] 0.05 | [2] -0.022 | [3] -0.007 | [4] -0.052 | [5] -0.029 | [6] 0.05 | [7] -0.052 | [8] -0.012 | [9] -0.015 | [10] 0.148

MIEN1 (UniProt Q9BRT3)
UniProt Q9BRT3, sequence (Q9BRT3 whole entry, looked up): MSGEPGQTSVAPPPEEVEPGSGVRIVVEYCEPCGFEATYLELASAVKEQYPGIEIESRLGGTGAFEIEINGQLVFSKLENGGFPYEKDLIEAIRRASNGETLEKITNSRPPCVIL
inactive: [1] -0.084 | [2] 0.085 | [3] 0.015 | [4] -0.009 | [5] 0.034 | [6] 0.061 | [7] 0.027 | [8] 0.001 | [9] -0.016 | [10] 0.001

KPNB1 (UniProt Q14974)
UniProt Q14974, sequence (Q14974 whole entry, looked up): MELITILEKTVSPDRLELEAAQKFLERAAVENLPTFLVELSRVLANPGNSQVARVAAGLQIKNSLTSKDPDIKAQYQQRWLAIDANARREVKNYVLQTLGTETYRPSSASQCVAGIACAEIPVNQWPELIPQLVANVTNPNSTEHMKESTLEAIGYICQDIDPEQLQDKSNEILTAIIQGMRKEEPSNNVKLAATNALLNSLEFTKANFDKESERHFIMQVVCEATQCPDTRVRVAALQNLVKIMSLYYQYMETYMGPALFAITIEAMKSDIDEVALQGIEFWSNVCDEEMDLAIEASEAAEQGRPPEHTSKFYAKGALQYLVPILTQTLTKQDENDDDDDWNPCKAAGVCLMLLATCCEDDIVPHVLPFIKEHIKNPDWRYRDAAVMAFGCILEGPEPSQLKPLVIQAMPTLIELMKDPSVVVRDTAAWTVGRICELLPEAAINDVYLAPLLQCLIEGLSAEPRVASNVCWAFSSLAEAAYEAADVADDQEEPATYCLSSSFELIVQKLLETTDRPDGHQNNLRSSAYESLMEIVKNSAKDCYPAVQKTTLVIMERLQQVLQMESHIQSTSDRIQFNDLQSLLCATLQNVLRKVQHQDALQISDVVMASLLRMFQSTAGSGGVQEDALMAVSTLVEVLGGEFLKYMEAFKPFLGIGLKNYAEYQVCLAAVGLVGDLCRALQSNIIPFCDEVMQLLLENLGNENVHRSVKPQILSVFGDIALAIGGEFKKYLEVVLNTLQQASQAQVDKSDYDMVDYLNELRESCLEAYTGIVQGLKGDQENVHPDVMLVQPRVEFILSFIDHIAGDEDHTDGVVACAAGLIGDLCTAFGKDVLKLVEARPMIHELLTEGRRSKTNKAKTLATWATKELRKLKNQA
inactive: [1] 0.033 | [2] -0.024 | [3] 0.052 | [4] -0.048 | [5] -0.07 | [6] -0.065 | [7] -0.063 | [8] -0.076 | [9] -0.001 | [10] -0.032

IPO11 isoform 2 (UniProt Q9UI26)
inactive: [1] 0.036 | [2] -0.045 | [3] 0.002 | [4] -0.087 | [5] -0.023 | [6] -0.006 | [7] -0.049 | [8] 0.04 | [9] 0.005 | [10] 0.028

MARCKSL1 (UniProt P49006)
inactive: [1] -0.074 | [2] 0.002 | [3] -0.033 | [4] -0.011 | [5] -0.093 | [6] 0.073 | [7] -0.027 | [8] 0.028 | [9] -0.061 | [10] 0.026

LIMA1 isoform 4 (UniProt Q9UHB6)
inactive: [1] -0.044 | [2] 0.178 | [3] 0.021 | [4] 0.008 | [5] -0.028 | [6] 0.171 | [7] 0.077 | [8] 0.11 | [9] -0.126 | [10] -0.1

LRRFIP1 (UniProt Q32MZ4)
inactive: [1] -0.014 | [2] 0.022 | [3] -0.034 | [4] 0.019 | [5] -0.031 | [6] 0.023 | [7] -0.007 | [8] 0.025 | [9] -0.012 | [10] -0.027

MAP1LC3B2 (UniProt A6NCE7)
inactive: [1] -0.026 | [2] -0.062 | [3] 0.011 | [4] -0.022 | [5] -0.004 | [6] -0.032 | [7] -0.003 | [8] -0.035 | [9] -0.011 | [10] -0.004

IRF2BPL (UniProt Q9H1B7)
inactive: [1] 0.283 | [2] -0.025 | [3] 0.029 | [4] 0.033 | [5] 0.058 | [6] 0.015 | [7] -0.016 | [8] -0.027 | [9] -0.015 | [10] 0.071

MIA2 (UniProt Q96PC5)
UniProt Q96PC5, sequence (Q96PC5 whole entry, looked up): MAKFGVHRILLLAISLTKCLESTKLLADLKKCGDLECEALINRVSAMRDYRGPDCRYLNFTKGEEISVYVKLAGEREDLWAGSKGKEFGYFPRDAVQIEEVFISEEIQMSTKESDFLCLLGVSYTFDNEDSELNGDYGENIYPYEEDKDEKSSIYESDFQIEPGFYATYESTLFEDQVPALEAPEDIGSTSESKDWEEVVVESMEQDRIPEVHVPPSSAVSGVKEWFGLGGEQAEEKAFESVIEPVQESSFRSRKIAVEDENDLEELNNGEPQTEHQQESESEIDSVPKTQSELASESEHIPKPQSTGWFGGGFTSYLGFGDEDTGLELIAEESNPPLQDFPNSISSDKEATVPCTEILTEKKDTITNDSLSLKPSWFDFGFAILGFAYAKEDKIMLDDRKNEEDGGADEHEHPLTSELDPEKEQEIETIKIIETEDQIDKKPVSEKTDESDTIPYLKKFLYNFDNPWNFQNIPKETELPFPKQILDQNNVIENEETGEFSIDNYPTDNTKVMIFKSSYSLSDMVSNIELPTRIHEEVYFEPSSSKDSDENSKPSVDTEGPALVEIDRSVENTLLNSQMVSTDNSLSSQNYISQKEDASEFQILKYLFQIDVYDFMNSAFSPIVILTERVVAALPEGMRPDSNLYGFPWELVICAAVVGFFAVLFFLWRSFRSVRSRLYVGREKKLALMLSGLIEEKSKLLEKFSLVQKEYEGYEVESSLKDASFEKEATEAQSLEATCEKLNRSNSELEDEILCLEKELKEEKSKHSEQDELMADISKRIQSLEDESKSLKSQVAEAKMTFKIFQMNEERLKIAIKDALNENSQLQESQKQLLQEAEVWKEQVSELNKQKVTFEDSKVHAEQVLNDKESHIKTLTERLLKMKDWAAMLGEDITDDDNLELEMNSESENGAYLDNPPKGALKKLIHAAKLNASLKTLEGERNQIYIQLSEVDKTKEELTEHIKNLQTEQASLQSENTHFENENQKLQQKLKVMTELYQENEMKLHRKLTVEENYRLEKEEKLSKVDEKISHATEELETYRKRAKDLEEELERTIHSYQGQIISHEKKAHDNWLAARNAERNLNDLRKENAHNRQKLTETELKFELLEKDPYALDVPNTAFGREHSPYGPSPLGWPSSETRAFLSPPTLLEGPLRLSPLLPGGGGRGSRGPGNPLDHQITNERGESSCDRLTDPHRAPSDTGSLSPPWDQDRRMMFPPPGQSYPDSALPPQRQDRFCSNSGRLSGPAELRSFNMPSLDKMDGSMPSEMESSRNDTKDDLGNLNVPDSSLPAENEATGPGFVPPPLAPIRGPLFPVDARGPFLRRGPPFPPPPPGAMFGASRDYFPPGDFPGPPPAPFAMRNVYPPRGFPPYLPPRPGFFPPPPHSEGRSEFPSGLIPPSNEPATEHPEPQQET
inactive: [1] -0.017 | [2] 0.121 | [3] 0.037 | [4] -0.017 | [5] 0.069 | [6] 0.027 | [7] 0.034 | [8] -0.109 | [9] 0.029 | [10] -0.019

IGFBP4 (UniProt P22692)
UniProt P22692, sequence (P22692 whole entry, looked up): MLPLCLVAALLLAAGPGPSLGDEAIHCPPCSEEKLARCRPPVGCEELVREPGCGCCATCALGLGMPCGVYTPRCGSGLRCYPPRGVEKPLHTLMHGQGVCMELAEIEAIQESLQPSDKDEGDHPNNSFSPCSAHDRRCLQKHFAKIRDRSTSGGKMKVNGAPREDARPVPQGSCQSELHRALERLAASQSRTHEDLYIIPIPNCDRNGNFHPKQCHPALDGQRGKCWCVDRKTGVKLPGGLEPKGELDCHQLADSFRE
active: [4] 0.392
inactive: [1] -0.075 | [2] 0.012 | [3] -0.31 | [5] 0.009 | [6] -0.024 | [7] -0.107 | [8] 0.179 | [9] -0.036 | [10] -0.022

LRPPRC (UniProt P42704)
inactive: [1] 0.303 | [2] -0.788 | [3] -0.02 | [4] 0 | [5] 0.207 | [6] -0.638 | [7] -0.189 | [8] 0.119 | [9] -0.091 | [10] -0.119

KEL (UniProt P23276)
inactive: [1] -0.042 | [2] 0.034 | [3] -0.043 | [4] 0.055 | [5] 0.177 | [6] -0.015 | [7] 0.07 | [8] 0.176 | [9] -0.078 | [10] 0.194

LIMD1 (UniProt Q9UGP4)
inactive: [1] 0.027 | [2] -0.007 | [3] 0.028 | [4] 0.028 | [5] -0.059 | [6] 0 | [7] -0.078 | [8] -0.01 | [9] 0.06 | [10] -0.043

IKZF1 (UniProt Q13422)
inactive: [1] -0.045 | [2] -0.136 | [3] 0.004 | [4] 0.037 | [5] -0.019 | [6] 0.01 | [7] 0.128 | [8] 0.039 | [9] -0.041 | [10] 0.026

MAP2K1 (UniProt Q02750)
UniProt Q02750, sequence (Q02750 whole entry, looked up): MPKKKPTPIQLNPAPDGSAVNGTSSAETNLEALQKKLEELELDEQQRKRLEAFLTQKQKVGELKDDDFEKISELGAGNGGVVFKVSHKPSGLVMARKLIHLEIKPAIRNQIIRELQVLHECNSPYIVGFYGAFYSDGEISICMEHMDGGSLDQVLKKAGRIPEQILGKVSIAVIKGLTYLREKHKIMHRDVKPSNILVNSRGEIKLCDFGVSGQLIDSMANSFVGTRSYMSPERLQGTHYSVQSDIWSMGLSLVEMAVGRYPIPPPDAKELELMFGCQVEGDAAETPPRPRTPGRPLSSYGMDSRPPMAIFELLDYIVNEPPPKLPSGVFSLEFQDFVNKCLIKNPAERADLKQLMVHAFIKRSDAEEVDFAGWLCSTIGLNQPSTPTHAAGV
inactive: [1] 0.022 | [2] -0.05 | [3] -0.007 | [4] -0.047 | [5] -0.048 | [6] 0.02 | [7] -0.011 | [8] 0.029 | [9] -0.045 | [10] 0.04
